The record followed here is PubChem BioAssay (NCATS).

The structures appear in SMILES notation. Results filed as inconclusive are left out. Values without a mark were called inactive. Active and inactive are the calls of the source. The call rests on the fitted dose curve; in most records, active means well fitted inhibition curve with a large enough effect; inconclusive means small, poorly fitted or top-dose-only effect; inactive means flat fitted curve, though single readings scatter.

The target in test [1] is Glutathione peroxidase 1 (Homo sapiens) (UniProt P07203). Briefly: Primary qHTS Assay for Inhibitors of Recombinant Selenoprotein Glutathione Peroxidase 1 (GPX1) (AID 1845191). Summed up:
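GPX1 10 nM, GR 100 nM, GSH 1 mM, NADPH 0.5 mM, CHP 0.5 mM (final). 30-min cpd preincubation, RT. Ex340/Em450 read t=0, t=15 min.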
(In general: In qHTS, concentration-response curves come from the screen itself.)

For test [2], the target named is Phospholipid hydroperoxide glutathione peroxidase GPX4 (Homo sapiens) (UniProt P36969). Briefly: Primary qHTS Assay for Inhibitors of Recombinant Selenoprotein Glutathione Peroxidase 4 (GPX4) (AID 1845192). On activity change, negative = inhibition: series mostly up to about 50 µM. A digest of the protocol:
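qHTS, GR-coupled: GPX4 200 nM + cpd 30 min RT → GSH 1 mM, NADPH 0.5 mM, GR 100 nM → CHP 0.5 mM start; fluor 340/450 at t0 and t15 min; no-enzyme wells as control.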
Further: nearly all actives have a fitted effect of over 65% in size.
On the % scale 0 is the no-effect control and ±100 the full control effect; potency means the concentration at half of the fitted maximal effect.

Chain of Glutathione peroxidase 1 (Homo sapiens) (P07203 whole entry, looked up): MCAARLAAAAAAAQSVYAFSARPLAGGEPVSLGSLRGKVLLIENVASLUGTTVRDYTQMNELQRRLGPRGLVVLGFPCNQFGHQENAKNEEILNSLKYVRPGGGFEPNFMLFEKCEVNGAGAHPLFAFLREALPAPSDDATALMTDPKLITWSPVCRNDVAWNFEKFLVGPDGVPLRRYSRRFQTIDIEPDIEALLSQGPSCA
Chain of Phospholipid hydroperoxide glutathione peroxidase GPX4 (Homo sapiens) (P36969 whole entry, looked up): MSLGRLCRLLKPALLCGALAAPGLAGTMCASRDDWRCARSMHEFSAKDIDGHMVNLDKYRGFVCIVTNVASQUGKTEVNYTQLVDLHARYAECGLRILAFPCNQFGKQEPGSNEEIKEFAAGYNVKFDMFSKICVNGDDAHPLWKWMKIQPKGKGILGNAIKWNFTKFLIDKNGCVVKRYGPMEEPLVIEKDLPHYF

On to `CN1C(=O)C[C@@H](C(=O)N[C@@H](Cc2cnc[nH]2)C(=O)N2CCC[C@H]2C(N)=O)NC1=O`, for which the Potency result in test [1] and in test [2] was “inactive” each time.
As for `C[C@@](Cc1ccc(O)c(O)c1)(NN)C(=O)O`, the Potency result in test [1] and in test [2] was “inactive” in each case.
As to `CC1CCCCN1CCCOC(=O)c1ccccc1` (stereo not given), the Potency entry in test [1] and in test [2] was “inactive” in each case.
Consider `CCC(C(=O)NC(N)=O)c1ccccc1` (stereo not given), for which the Potency result in test [1] and in test [2] was “inactive” in each case.
For the compound `O=C1CCC(=O)N1CO`, the Potency entry in test [1] and in test [2] was “inactive” in each case.
With `O=C(CCCN1CCC(C(=O)c2ccc(F)cc2)CC1)c1ccc(F)cc1`, the Potency entry in test [1] and in test [2] was “inactive” throughout.
With `CC(C)(C)C(=O)OCC(=O)[C@H]1CC[C@H]2[C@@H]3CCC4=CC(=O)CC[C@]4(C)[C@H]3CC[C@]12C`, the Potency entry in test [1] and in test [2] was “inactive” each time.
Take `CO[C@@]1(NC(=O)C2SC(=C(C(N)=O)C(=O)O)S2)C(=O)N2C(C(=O)O)=C(CSc3nnnn3C)CS[C@@H]21` (stereo not given in full): the values for the Potency in test [1] and in test [2] were 10.1 µM (active) and 17.8 µM (active), respectively.
For `OCCN1CCN(CC/C=C2/c3ccccc3Sc3ccc(Cl)cc32)CC1`, the Potency result in test [1] and in test [2] was “inactive” in each case.
For the compound `CCSc1ccc2c(c1)N(CCCN1CCN(C)CC1)c1ccccc1S2`, the Potency result in test [1] and in test [2] was “inactive” throughout.
Regarding `CC(CCc1ccc(O)cc1)NCC(O)c1ccc(O)cc1` (stereo not given), the Potency result in test [1] and in test [2] was “inactive” throughout.
Take `FC(F)(F)C(F)(F)C(F)(F)C(F)(F)C(F)(F)C(F)(F)F`: the Potency entry in test [1] and in test [2] was “inactive” in each case.
In the case of `Cc1c(C)c2c(c(C)c1OC(=O)CCC(=O)O)CC[C@@](C)(CCC[C@H](C)CCC[C@H](C)CCCC(C)C)O2`, the Potency entry in test [1] and in test [2] was “inactive” each time.
Regarding `COc1ccc2c(=O)c(C)c(-c3ccccc3)oc2c1CN(C)C`, the Potency entry in test [1] and in test [2] was “inactive” in each case.
On to `CC(=O)[O][Al][O]C(C)=O`, for which the activity, negative = inhibition in test [1] was -5.17% [at 9.52 µM]. Further, the activity change, negative = inhibition in test [2] is -11.7% [at 9.73 µM].
Take `CCCOc1cc(N)ccc1C(=O)OCCN(CC)CC`: the Potency entry in test [1] and in test [2] was “inactive” in each case.
`C/C=C/C=C/C(=O)O`: the Potency entry in test [1] and in test [2] was “inactive” in each case.
For the compound `CS(=O)(=O)c1ccc([C@@H](O)[C@@H](COC(=O)CN)NC(=O)C(Cl)Cl)cc1`, the Potency entry in test [1] and in test [2] was “inactive” each time.
With `O=C(O[C@H]1CN2CCC1CC2)N1CCc2ccccc2[C@@H]1c1ccccc1`, the Potency entry in test [1] and in test [2] was “inactive” throughout.
Consider `Cc1nc(NS(=O)(=O)c2ccc(N)cc2)nc(C)c1Br`, for which the Potency result in test [1] and in test [2] was “inactive” throughout.
Turning to `O=C1[O][Bi][O]c2ccccc21`, the figures for the outcome in test [1] and in test [2] were “inactive [at 0.4 µM]” and “inactive [at 0.409 µM]”, respectively.
On to `CC(C)CCCC(C)NC(C)C` (stereo not given), for which the Potency entry in test [1] and in test [2] was “inactive” each time.
As to `CCCCCc1ccc(C)cc1O`, the Potency entry in test [1] and in test [2] was “inactive” throughout.
Consider `C[C@@H](O)[C@H]1C(=O)N2C(C(=O)[O-])=C(SC3Cn4cnc[n+]4C3)[C@H](C)[C@H]12` (stereo not given in full), for which, in test [1], the activity, negative = inhibition was -13.7% [at 9.52 µM]. In test [2], the activity change, negative = inhibition is -27.3% [at 9.73 µM].
For `CN1C(=O)OC(C)(C)C1=O`, the Potency entry in test [1] and in test [2] was “inactive” in each case.
Consider `CCCCCCCCCCCCCCCCCC(=O)OCC(C)O` (stereo not given), for which the Potency entry in test [1] and in test [2] was “inactive” each time.
For the compound `OCCOCCOCCO`, the Potency entry in test [1] and in test [2] was “inactive” throughout.
Regarding `CNCC(O)c1ccc(OC(=O)C(C)(C)C)c(OC(=O)C(C)(C)C)c1` (stereo not given), the Potency result in test [1] and in test [2] was “inactive” each time.
In the case of `CN(C)CCOc1ccc(/C(=C(/CCCl)c2ccccc2)c2ccccc2)cc1`, the Potency result in test [1] and in test [2] was “inactive” each time.
As to `O=S(=O)(O)CC(S)CS` (stereo not given), the values for the Potency in test [1] and in test [2] were 10.1 µM (active) and 7.08 µM (active), respectively.
Regarding `CC1(C)[C@@H]2CC[C@@]1(C)[C@H](OC(=O)CSC#N)C2`, the Potency result in test [1] and in test [2] was “inactive” each time.
On to `O=C(OCc1ccccc1)c1cccnc1`, for which the Potency result in test [1] and in test [2] was “inactive” throughout.
`CCN1C(=O)NC(c2ccccc2)C1=O` (stereo not given): the Potency entry in test [1] and in test [2] was “inactive” each time.
As to `CNC(=O)c1c(I)c(C(=O)NCC(=O)Nc2c(I)c(C(=O)O)c(I)c(C(=O)NCCO)c2I)c(I)c(N(C)C(C)=O)c1I`, the Potency entry in test [1] and in test [2] was “inactive” each time.
With `CC(CC=O)CCCC(C)(C)O` (stereo not given), the Potency result in test [1] and in test [2] was “inactive” each time.
Turning to `Oc1cc(O)cc(O)c1`, the Potency result in test [1] and in test [2] was “inactive” in each case.
For the compound `CCCCCCCCCCCCCCCC(=O)OC[C@@H](O)[C@H]1OC[C@H](O)[C@H]1O`, the Potency result in test [1] and in test [2] was “inactive” throughout.
In the case of `CCCCCCCCCC(=O)NO`, the Potency result in test [1] and in test [2] was “inactive” each time.
Take `CS(=O)(=O)OCC(O)C(O)COS(C)(=O)=O` (stereo not given): the Potency result in test [1] and in test [2] was “inactive” throughout.
In the case of `CC(=O)Nc1c(I)c(C(=O)O)c(I)c(N(C)C(C)=O)c1I`, the Potency result in test [1] and in test [2] was “inactive” each time.
For the compound `CN(C)CCC=C1c2ccccc2C(C)(C)c2ccccc21`, the Potency entry in test [1] and in test [2] was “inactive” in each case.
Regarding `C[N@+]12CCCC[C@@H]1CCC(=C(c1cccs1)c1cccs1)C2`, the Potency entry in test [1] and in test [2] was “inactive” each time.
As to `CCCc1ccc(C(=O)O)cc1`, the Potency entry in test [1] and in test [2] was “inactive” each time.
On to `CC(C)(C)NCC(O)c1ccc(O)c(CO)n1` (stereo not given), for which the Potency result in test [1] was “inactive”. The Potency in test [2] is 12.6 µM (active).
With `NC[C@@H]1O[C@H](O[C@H]2[C@@H](O)[C@H](O[C@@H]3[C@@H](O)[C@H](N)C[C@H](N)[C@H]3O[C@H]3O[C@H](CO)[C@@H](O)[C@H](O)[C@H]3N)O[C@@H]2CO)[C@H](N)[C@@H](O)[C@@H]1O`, the outcome is “inactive [at 0.4 µM]” in test [1] and “inactive [at 0.409 µM]” in test [2].
